This is a sample that favours compounds with a hit; in the whole collection about 1.6% have one here.
A1 inh – inhibitors of the anti-apoptotic protein A1, read as caspase activation; MEF A1-2A-BIM cells, Caspase-Glo 3/7 luminescence, 3 h; percent of clofoctol response, vehicle zero; caspase activation, % (no concentration beside the values); hit rate 0.066% among 330,000; AID 2462;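 active = over half of replicate activation scores above 10%, or exactly half above 10 with the replicate mean above 10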
Beta2AR agonist – agonists of human beta-2 adrenergic receptor inducing internalization. P07550. Am2.2-beta2AR cells, FAP receptor internalization, flow cytometry. response, % (test concentration not listed). hit rate 0.43% among 340,000. AID 504454;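 active = response above a set limit, near 3 SD of response in nonfluorescent compounds, cut at about 42% in these data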
Target sequence (P07550 whole entry, looked up): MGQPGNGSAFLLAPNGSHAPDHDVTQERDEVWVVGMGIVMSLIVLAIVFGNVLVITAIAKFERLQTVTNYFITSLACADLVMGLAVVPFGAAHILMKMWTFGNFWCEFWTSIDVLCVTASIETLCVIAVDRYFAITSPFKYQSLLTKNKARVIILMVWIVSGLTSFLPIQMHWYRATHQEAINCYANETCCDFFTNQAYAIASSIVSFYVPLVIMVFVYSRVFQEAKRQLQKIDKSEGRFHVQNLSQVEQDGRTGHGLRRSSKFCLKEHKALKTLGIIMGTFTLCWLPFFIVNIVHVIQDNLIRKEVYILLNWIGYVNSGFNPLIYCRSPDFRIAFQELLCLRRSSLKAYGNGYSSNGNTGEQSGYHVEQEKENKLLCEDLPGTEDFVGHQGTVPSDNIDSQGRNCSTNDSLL
Dyrk1A ADPGlo – blocks rat Dyrk1A kinase activity; Q63470; ADP-Glo luminescence, NFATc1 peptide; inhibition, % at 12.5 µM; hit rate 0.43% among 310,000; in the data active = inhibition above about 50%;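 note: plate controls were vehicle with enzyme for no effect and no enzyme for full effect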
dFosB act – mouse delta FosB homodimer activation | hit rate 0.99% among 340,000 | purified delta FosB, TAMRA-CDK5 oligo fluorescence polarization; percent of positive-control signal above neutral wells | AID 493131 | activation, % at 25 µM;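 active = mean activation above about 17%, with every replicate also reaching it, limit read from the data, passing the limit was not always enough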
Active calls of the source: *; ? = inconclusive; nt = no result given.

SMILES | A1 inh | Beta2AR agonist | Dyrk1A ADPGlo | dFosB act
COc1ccc(-n2c(SCC(=O)Nc3cc(C)on3)nc3c([nH]c4ccccc43)c2=O)cc1OC | 1 | 3 | 2 | 25*
O=C(CCNS(=O)(=O)c1ccc(Cl)cc1)N1CCN(c2ccccn2)CC1 | 0 | 0 | 0 | -8
CCN(CC)c1ccc(/C=N/Nc2nc3ccccc3[nH]2)c(O)c1 | 0 | 34 | 5 | 32*
Cc1ccc(NC(=O)CC2=NC(=O)C(CC(=O)Nc3ccccc3C)S2)cc1 (stereo not drawn) | 1 | 5 | -2 | 34*
Cc1cccc(N2CCc3c2nc2ccc(Br)cc2c3N)c1 | 0 | -1 | 1 | 33*
C=C(C)Cn1c(=O)c2c(nc3n2CCCN3Cc2ccccc2)n(C)c1=O | 0 | -6 | -2 | -3
Oc1c(I)cc(Cl)c2cccnc12 | 1 | 15 | 12 | -5
Cc1cccc(NC(=O)CSc2nc(N)c(NC(=O)c3cccs3)c(=O)[nH]2)c1 | 0 | -4 | 16 | -1
Cc1cc(=O)oc2cc(OCc3ccc(C(=O)OCC(=O)Nc4ccc(N(C)C)cc4)cc3)ccc12 | nt | 49* | -1 | -4
CCOc1ccc(Nc2c3ccccc3nc3ccccc23)cc1 | 1 | 52* | nt | 86*
O=C1c2ccccc2C(=O)N1Cc1nc2ccccc2c(=O)n1CCCn1ccnc1 | nt | -11 | 41 | -13
CC12CNCC(C)(CN(C(c3ccccc3)c3ccccc3)C1)C2 | 0 | 90* | 13 | -6
COCCn1c(=S)[nH]c2cc(C(=O)N3CCc4ccccc43)ccc2c1=O | 0 | 2 | 4 | -11
CCn1nc(C)c(NC(=O)/C=C/c2ccc(OC)c(COc3ccc(Cl)cc3Br)c2)c1C | 0 | -2 | -6 | 207*
O=C(NC1CCCC1)c1cc(COc2ccc3ncccc3c2)on1 | 0 | -7 | -3 | -15
CCc1cc(CNC(=O)c2cc(COc3ccc(C)nc3)on2)on1 | -1 | -5 | 1 | 3
NS(=O)(=O)c1ccc(CCNC(=O)c2ccc[nH]c2=S)cc1 | 0 | -7 | 8 | -3
Cc1cc2[nH]c(=O)c(=O)[nH]c2cc1S(=O)(=O)NC1CCCCC1C (stereo not drawn) | 0 | 3 | 57* | -5
N#CCn1nnc(-c2ccc3c(c2)OCO3)n1 | 6.7* | 4 | 11 | -9
CCOc1cc(/C=C\[N+](=O)[O-])ccc1OCC(=O)N1CCOCC1 | 1 | 67* | -3 | -7
O=C1C=C(c2c(O)ccc3ccccc23)c2ccccc2C1=O | nt | 76* | 40 | -6
CC(C)(C)NC(=O)NC(=O)COC(=O)c1cc[n+]([O-])cc1 | 0 | -9 | 0 | 4
Oc1cccc(/C=N/NC(=S)Nc2cccnc2)c1O | -1 | -2 | 3 | 1
CCc1ccc(NC(=O)Cn2nc(C)n3cccc3c2=O)cc1 | 0 | 0 | -6 | -8
CCCN(Cc1nnc(-c2cccs2)o1)C(=O)CN1C(=O)NC2(CCC(C)CC2)C1=O (stereo not drawn) | 1 | -3 | -2 | -15
SMILES | A1 inh | Beta2AR agonist | Dyrk1A ADPGlo | dFosB act
CCOC(=O)c1c(C(F)(F)F)cc(-c2ccc(F)cc2)nc1C | 0 | -6 | -5 | 4
CCOc1ccccc1-c1c2cc(O)c(=O)cc-2oc2cc(O)c(O)cc12 | nt | -247 | 6 | 51*
OCCNCCO | 0 | 0 | 0 | 3
CS(=O)(=O)N(CC(=O)NC1CCCCC1)Cc1ccc(F)cc1 | 2 | -5 | 4 | -2
O=C(Oc1ccc(Br)cc1C(=O)/C=C/c1ccccc1F)c1ccco1 | 1 | 58* | -8 | -9
Cc1cc(Cl)n2c(nc3ccccc32)c1C#N | nt | 99* | 23 | -15
CC(=O)c1ccc(C(=O)N2CCCC(N3CCN(c4ccc(F)cc4)CC3)C2)s1 (stereo not drawn) | 0 | 1 | -6 | -3
CCc1ccc(NC(=O)c2nc(S(=O)(=O)Cc3ccccc3)ncc2Cl)cc1 | 11* | 52* | 0 | 1
COc1ccc(C(=O)NC(=C(Cl)Cl)S(=O)(=O)c2ccc(C)cc2)cc1 | 1 | 9 | -3 | 23*
O=Cc1ccc(C(=O)OCC(=O)NC(=O)Nc2ccccc2F)cc1 | 1 | 5 | -1 | -15
COC(=O)COc1ccc2c(-c3ccc(OC)cc3)cc(=O)oc2c1 | 0 | 25 | 3 | -18
CN(C)c1ccc(/C=C2/C[N+](C)(C)C/C(=C/c3ccc(N(C)C)cc3)C2=O)cc1 | nt | -559 | 5 | 22*
CCc1ccc(NC2=NCC(c3ccccc3)S2)cc1 (stereo not drawn) | 0 | 67* | 1 | -12
COc1ccccc1CNC(=O)N1CCN(c2ccccc2Cl)CC1 | 0 | -2 | 4 | -3
NC(=O)c1ccsc1NC(=O)CSc1nnc(Nc2ccccc2)s1 | 0 | -3 | -4 | -1
COc1ccc(-c2nc(NC(=O)c3n[nH]c(=O)c4ccccc34)sc2C)cc1 | 6.7* | 3 | nt | -1
c1ccc(N2CCN(c3nc(NCc4ccco4)c4ccccc4n3)CC2)cc1 | -1 | 14 | -11 | 45*
CC1OC(CC(=O)O)CC2=C1C(=O)c1c(O)cccc1C2=O (stereo not drawn) | nt | 75* | 11 | -2
Cc1nnc(SCC(=O)N(C)C2CCCCC2)s1 | 1 | 1 | 6 | -4
Oc1ccccc1-c1nc(NCc2ccco2)c2ccccc2n1 | 0 | 1 | -5 | -1
COc1ccc(/C=C/C(=O)NCc2cn(C)nc2C)cc1COc1ccc(Cl)cc1Br | 1 | -10 | 1 | ?
CC(C)c1ccc(/C=C(\c2nc3ccccc3[nH]2)S(=O)(=O)c2ccccc2)cc1 | -2 | 42* | 0 | 1
CC1N(C)c2cc(NC(=O)c3ccco3)ccc2C1(C)C (stereo not drawn) | -1 | 2 | 3 | 145*
O=C(CSc1ccc2nnc(CCNC(=O)c3ccc(F)cc3)n2n1)NCC1CCCO1 (stereo not drawn) | 0 | -2 | -5 | 1
Nc1ccccc1C#CC(=O)c1ccccc1 | 1 | 44* | -1 | -23
COc1ccc(Cl)cc1NC(=O)c1nnn(CC(=O)Nc2ccc(C)c(C)c2)c1N | 1 | -5 | 5 | 125*
C/C=C(\C)CN1CCC(Oc2cccc(C(=O)NCc3ccccn3)c2)CC1 | 0 | -7 | -3 | 8
CCC(=O)Nc1nnc(SCc2ccc(F)cc2)s1 | 1 | 1 | 7 | 3
CCCCN(C)C(=O)CNC(=O)c1nn(-c2ccc(OC)cc2OC)c(=O)c2ccccc12 | 1 | -21 | 5 | -3
